From PubChem BioAssay AID1694 (National Center for Advancing Translational Sciences (NCATS), 2009)
Records with an inconclusive call do not appear. Values without a mark were called inactive. Active and inactive are the calls of the source. The call rests on the fitted dose curve; in most records, active means well fitted curve in the direction sought with a large enough effect; inconclusive means small, poorly fitted or top-dose-only effect, or another doubt; inactive means no such curve, though single readings can be large or run the other way.

Assay: Confirmation Concentration-Response Assay for Inhibitors of Tau Fibril Formation, Total Fluorescence Counterscreen for Fluorescence Polarization
Details: Alexa594-tau K18 total fluorescence counterscreen, interference, tau K18 with P301L mutation; series mostly up to 100 µM; fluorescence change, negative = quenching: at the top concentration
Source text: NIH Molecular Libraries Probe Production Network [MLPCN] NIH Chemical Genomics Center [NCGC] MLPCN Grant: X01 MH083262-01 Assay Provider: Carlo Ballatore, University of Pennsylvania NCGC Assay Overview: The microtubule-associated protein tau is an abundant protein in the axons of neurons that stabilizes microtubules. With its ability to modulate microtubule dynamics, tau contributes directly or indirectly, to key structural and regulatory cellular functions. Particularly important is the influence tau exerts on axonal transport, which allows signaling molecules, trophic factors and other essential cellular constituents to travel along the axons. Under pathological conditions, tau becomes sequestered into insoluble aggregates called neurofibrillary tangles. This phenomenon is believed to have pathological consequences by promoting axonal transport deficits that ultimately lead to synaptic dysfunction and neuronal loss. To identify inhibitors of tau aggregation, a heparin-induced tau fibril formation assay was used that employed a recombinantly expressed fragment of tau, K18 (Q242-E372), bearing a P301L mutation (Gustke et al. 1994; Hong et al. 1998). […] Total fluorescence (555 nm excitation and 632 nm emission) was measured to identify fluorescent or absorbent compounds at this wavelength. Such compounds may be artifacts that interfere with the Alexa 594 Tau fluorescence polarization assay. Gustke, N., B. Trinczek, et al. (1994). "Domains of tau protein and interactions with microtubules." Biochemistry 33(32): 9511-22. Hong, M., V. Zhukareva, et al. (1998). "Mutation-specific functional impairments in distinct tau isoforms of hereditary FTDP-17." Science 282(5395): 1914-7. Li, W. and V. M. Lee (2006). "Characterization of two VQIXXK motifs for tau fibrillization in vitro." Biochemistry 45(51): 15692-701. von Bergen, M., S. Barghorn, et al. (2001). "Mutations of tau protein in frontotemporal dementia promote aggregation of paired helical filaments by enhancing local beta-structure." J Biol Chem 276(51): 48165-74.
For screening, 2 uL/well human K18 P301L (15 uM unlabeled and 0.24 uM Alexa 594-labeled tau final concentrations) in reagent buffer (100 mM sodium acetate pH 7) was dispensed into black solid 1536-well plates (Grenier) using a solenoid-based dispenser. Following transfer of 23 nL compound or DMSO vehicle by a pin tool, 2 uL/well heparin (20 uM final concentration) in reagent buffer was added and the plate centrifuged 15 s at 1000 RPM. Plates were incubated 6 hr at 37 C and then 1 uL/well ThT (30 uM final concentration) was added. After a 1 hr ambient incubation, the plates were read by an Envision (Perkin Elmer) to monitor Alexa 594 FP (555 nm excitation and 632 nm emission). Keywords: NIH Roadmap, MLPCN, MLI, MLSMR, NCGC, qHTS, tau, tauopathies, Alzheimer's disease, fibril, neurodegeneration, aggregation

SMILES | fluorescence change, negative = quenching | Potency
CCOC(=O)c1c(N)sc2c1CCOC2 | 17.4% [at 57.1 µM] | –
COc1ccc(NC(=O)Cn2cc(S(=O)(=O)N3CCN(c4ccccc4F)CC3)c3ccccc3c2=O)cc1Cl | -2.65% | –
Cc1ccc(S(=O)(=O)N(C)c2nc3ccccc3[nH]c2=S)cc1 | 7.27% | –
COC(=O)CSc1nc2ccc(NC(=O)CSc3nnnn3Cc3ccccc3)cc2s1 | -2.92% | –
COc1ccc2[nH]c(=O)c(CNc3ccccc3OC)cc2c1 | -10.1% | –
CC(C)c1ccc(NS(=O)(=O)c2ccc3[nH]cc(C(=O)NCCc4ccccc4)c(=O)c3c2)cc1 | -9.83% | –
O=S(=O)(c1ccc(NC(=S)N/N=C/c2ccc(N3CCOCC3)cc2)cc1)N1CCOCC1 | 2.35% | –
O=C(Cn1c(=O)c(CNc2ccccc2)cc2cc3c(cc21)OCCO3)Nc1ccccc1Cl | -14.4% | –
Cn1ncc(Cl)c1C(=O)Nc1cccc(Cl)c1 | 8.4% | –
COc1ccc2[nH]c(=O)c(CNc3cccc(C)c3)cc2c1 | -6.53% | –
CCOC(=O)c1nn(-c2ccccc2)c(=O)c2c(NC(C)=O)scc12 | 12.6% [at 57.1 µM] | –
Cc1cc2c(NC(=O)Nc3ccccc3)cccc2nn1 | -20.3% | –
CCOC(=O)c1nn(-c2ccccc2F)c(=O)c2c(N)scc12 | -6.67% [at 57.1 µM] | –
CCOC(=O)c1nn(-c2ccc(C)c(C)c2)c(=O)c2c(N)scc12 | -15.5% [at 57.1 µM] | –
CCOC(=O)c1nn(-c2ccccc2)c(=O)c2c(NC(=O)c3ccccc3)scc12 | 0.942% [at 57.1 µM] | –
Cc1ccc(C2=NNC(=Nc3ccc(F)cc3)SC2)cc1 | -13.1% | –
O=C(Nc1cccc(-c2nc3ccccc3o2)c1)c1cc([N+](=O)[O-])ccc1N1CCOCC1 | -5.59% | –
CCOC(=O)c1c(N)sc2c1CN(C)CC2 | 14% [at 57.1 µM] | –
Nc1nc2cc(S(=O)(=O)NC3=NCCCCC3)ccc2s1 | 17.4% | –
O=C(NCc1cccnc1)C1CCN(S(=O)(=O)c2cccs2)CC1 | -5.66% | –
Cc1ccc(N(C)S(=O)(=O)c2nnc(NC(=O)C3CCCCC3)s2)cc1 | 4.56% | –
CN(c1ccccc1)S(=O)(=O)c1nnc(NC(=O)C2CCCCC2)s1 | -17.2% | –
CCOC(=O)c1nn(-c2ccccc2)c(=O)c2c(N)scc12 | – | inactive
CCOC(=O)c1nn(-c2cccc(C(F)(F)F)c2)c(=O)c2c(N)scc12 | – | 1580 nM [quencher] (active)
CCN(c1ccccc1)S(=O)(=O)c1nnc(NC(=O)C(C)(C)C)s1 | -3.33% | –
